Experimental data from PubChem BioAssay AID1159580 (chemical genetic matrix, 2015).
Out of some 5,500 compounds screened, about 2,000 (36%) were called active. Roughly 18% stayed inconclusive and do not appear here. Cut-off read from the data, not from the text of the source: active = normalized growth mostly below about 0.91 (no sharp cut-off); inconclusive = no clear call, values can overlap the other calls; inactive = mostly above about 0.92. Some of the results follow.

Assay: chemical genetic growth profiling, strain panel (AID 1159580);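 note: tested at 20 µM; growth read once vehicle control cultures reached saturation at 30 °C; 1 = growth at the plate median or of vehicle wells; lower values mean less growth of the strain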
Details: growth OD

Measured: normalized growth

O=[N+]([O-])c1ccc(O)c([N+](=O)[O-])c1
inactive: S. cerevisiae deletion strains, locus YLR039C, strain RIC1, hits give low values 0.841 | S. cerevisiae deletion strains, locus YLR262C, strain YPT6, hits give low values 0.932 | S. cerevisiae deletion strains, locus YLR342W, strain FKS1 (second series), hits give low values 0.851 | S. cerevisiae deletion strains, locus YLR357W, strain rsc2, hits give low values 0.855 | S. cerevisiae deletion strains, locus YMR125W, strain sto1, hits give low values 0.898 | S. cerevisiae deletion strains, locus YMR307W, strain GAS1, hits give low values 0.819 | S. cerevisiae deletion strains, locus YNL248C, strain rpa49, hits give low values 0.937 | S. cerevisiae deletion strains, locus YOL006C, strain TOP1, hits give low values 0.9 | S. cerevisiae deletion strains, locus YOL012C, strain htz1 0.683 | S. cerevisiae deletion strains, locus YOR106W, strain vam3, hits give low values 0.87 | S. cerevisiae deletion strains, locus YOR270C, strain vph1, hits give low values 0.901
active: S. cerevisiae deletion strains, locus YKL009W, strain mrt4, hits give low values 0.249 | S. cerevisiae deletion strains, locus YKL068W, hits give low values 0.354 | S. cerevisiae deletion strains, locus YKL085W, strain MDH1 (second series), hits give low values 0.192 | S. cerevisiae deletion strains, locus YKL085W, strain MDH1, hits give low values 0.192 | S. cerevisiae deletion strains, locus YKL160W, strain elf1, hits give low values 0.87 | S. cerevisiae deletion strains, locus YKL190W, strain CNB1, hits give low values 0.795 | S. cerevisiae deletion strains, locus YKR001C, strain vps1, hits give low values 0.691 | S. cerevisiae deletion strains, locus YKR026C, strain gcn3, hits give low values 0.77 | S. cerevisiae deletion strains, locus YKR091W, strain srl3, hits give low values 0.808 | S. cerevisiae deletion strains, locus YLL001W, strain dnm1, hits give low values 0.793 | S. cerevisiae deletion strains, locus YLL026W, hits give low values 0.816 | S. cerevisiae deletion strains, locus YLL041C, strain sdh2, hits give low values 0.82 | S. cerevisiae deletion strains, locus YLR027C, strain aat2, hits give low values 0.819 | S. cerevisiae deletion strains, locus YLR058C, strain SHM2, hits give low values 0.802 | S. cerevisiae deletion strains, locus YLR102C, strain apc9, hits give low values 0.691 | S. cerevisiae deletion strains, locus YLR113W, strain HOG1, hits give low values 0.214 | S. cerevisiae deletion strains, locus YLR221C, strain rsa3, hits give low values 0.786 | S. cerevisiae deletion strains, locus YLR258W, strain gsy2, hits give low values 0.843 | S. cerevisiae deletion strains, locus YLR262C, strain YPT6 (second series), hits give low values 0.833 | S. cerevisiae deletion strains, locus YLR268W, strain sec22, hits give low values 0.736 | S. cerevisiae deletion strains, locus YLR320W, strain mms22, hits give low values 0.807 | S. cerevisiae deletion strains, locus YLR330W, strain CHS5, hits give low values 0.733 | S. cerevisiae deletion strains, locus YLR342W, strain FKS1, hits give low values 0.855 | S. cerevisiae deletion strains, locus YLR370C, strain arc18, hits give low values 0.814 | S. cerevisiae deletion strains, locus YLR371W, strain rom2, hits give low values 0.718 | S. cerevisiae deletion strains, locus YLR384C, strain iki3, hits give low values 0.798 | S. cerevisiae deletion strains, locus YLR418C, strain cdc73, hits give low values 0.661 | S. cerevisiae deletion strains, locus YML016C, strain PPZ1, hits give low values 0.79 | S. cerevisiae deletion strains, locus YML032C, strain rad52, hits give low values 0.697 | S. cerevisiae deletion strains, locus YML120C, strain ndi1, hits give low values 0.781 | S. cerevisiae deletion strains, locus YML124C, strain tub3, hits give low values 0.701 | S. cerevisiae deletion strains, locus YMR058W, strain fet3, hits give low values 0.793 | S. cerevisiae deletion strains, locus YMR078C, strain ctf18, hits give low values 0.68 | S. cerevisiae deletion strains, locus YMR129W, hits give low values 0.77 | S. cerevisiae deletion strains, locus YMR205C, strain PFK2, hits give low values 0.852 | S. cerevisiae deletion strains, locus YMR223W, strain ubp8, hits give low values 0.776 | S. cerevisiae deletion strains, locus YMR231W, strain pep5, hits give low values 0.761 | S. cerevisiae deletion strains, locus YMR263W, strain SAP30, hits give low values 0.783 | S. cerevisiae deletion strains, locus YNL067W, strain RPL9B, hits give low values 0.779 | S. cerevisiae deletion strains, locus YNL071W, strain lat1, hits give low values 0.826 | S. cerevisiae deletion strains, locus YNL128W, strain TEP1, hits give low values 0.842 | S. cerevisiae deletion strains, locus YNL153C, strain GIM3, hits give low values 0.786 | S. cerevisiae deletion strains, locus YNL183C, strain NPR1, hits give low values 0.179 | S. cerevisiae deletion strains, locus YNL209W, strain ssb2, hits give low values 0.829 | S. cerevisiae deletion strains, locus YNL233W, strain BNI4, hits give low values 0.75 | S. cerevisiae deletion strains, locus YNL250W, strain rad50, hits give low values 0.265 | S. cerevisiae deletion strains, locus YNL271C, strain bni1, hits give low values 0.31 | S. cerevisiae deletion strains, locus YNL298W, strain CLA4, hits give low values 0.251 | S. cerevisiae deletion strains, locus YNL307C, strain MCK1, hits give low values 0.635 | S. cerevisiae deletion strains, locus YNL322C, strain KRE1 (second series), hits give low values 0.651 | S. cerevisiae deletion strains, locus YNL322C, strain KRE1, hits give low values 0.798 | S. cerevisiae deletion strains, locus YNR049C, strain mso1, hits give low values 0.779 | S. cerevisiae deletion strains, locus YNR052C, strain pop2, hits give low values 0.728 | S. cerevisiae deletion strains, locus YOL147C, strain pex11, hits give low values 0.693 | S. cerevisiae deletion strains, locus YOR001W, strain rrp6, hits give low values 0.841 | S. cerevisiae deletion strains, locus YOR061W, strain CKA2, hits give low values 0.819 | S. cerevisiae deletion strains, locus YOR069W, strain VPS5, hits give low values 0.759 | S. cerevisiae deletion strains, locus YOR070C, strain gyp1, hits give low values 0.836 | S. cerevisiae deletion strains, locus YOR080W, strain dia2, hits give low values 0.812 | S. cerevisiae deletion strains, locus YOR083W, strain WHI5, hits give low values 0.831 | S. cerevisiae deletion strains, locus YOR136W, strain idh2, hits give low values 0.845 | S. cerevisiae deletion strains, locus YOR144C, strain elg1, hits give low values 0.709 | S. cerevisiae deletion strains, locus YOR184W, strain ser1, hits give low values 0.799 | S. cerevisiae deletion strains, locus YOR231W, strain MKK1, hits give low values 0.266 | S. cerevisiae deletion strains, locus YOR265W, strain rbl2, hits give low values 0.832 | S. cerevisiae deletion strains, locus YOR290C, strain snf2, hits give low values 0.826 | S. cerevisiae deletion strains, locus YOR316C, strain cot1, hits give low values 0.726 | S. cerevisiae deletion strains, locus YPL051W, strain arl3, hits give low values 0.843 | S. cerevisiae deletion strains, locus YPL055C, strain LGE1, hits give low values 0.753 | S. cerevisiae deletion strains, locus YPL078C, strain atp4, hits give low values 0.737 | S. cerevisiae deletion strains, locus YPL106C, strain sse1, hits give low values 0.736 | S. cerevisiae deletion strains, locus YPL240C, strain hsp82, hits give low values 0.813 | S. cerevisiae deletion strains, locus YPL241C, strain CIN2, hits give low values 0.812 | S. cerevisiae deletion strains, locus YPL256C, strain CLN2, hits give low values 0.256 | S. cerevisiae deletion strains, locus YPR119W, strain clb2, hits give low values 0.697 | S. cerevisiae deletion strains, locus YPR141C, strain kar3, hits give low values 0.309 | S. cerevisiae deletion strains, locus YPR163C, strain tif3, hits give low values 0.656 | S. cerevisiae deletion strains, locus YPR167C, strain met16, hits give low values 0.719 | S. cerevisiae deletion strains, strain wtn01, hits give low values 0.755 | S. cerevisiae strains, strain wild type, hits give low values 0.799
